The text below walks through data of the OligoGym collection.
Also: reference of the scale not given here.

One assay has as its target SCAF4. Description: pooled miR-30 sensor sort-seq; sequence = guide strand. Conditions: shRNA.
As for TTTCTTGAGATCGAGATCGGGG, the sensor-assay potency score (higher = more potent) was -0.563.

Regarding TTACACTTTTTGATGAACTTTT, the sensor-assay potency score (higher = more potent) was -0.768.

For the sequence TAACTGAGCTGTGATAGCCTGA, the sensor-assay potency score (higher = more potent) is -0.339.

TTAGTGATGAGAATCATCTTGG: the sensor-assay potency score (higher = more potent) turned out to be 0.534.

For TAACATTTTCTGCTACTGGGGC, the sensor-assay potency score (higher = more potent) is -0.447.

Take TTGTTCTACTTCCATTTCCTGC: the sensor-assay potency score (higher = more potent) was -0.925.

Sequence TCTACCTGAATTGAACTGCTGC came in with a sensor-assay potency score (higher = more potent) of 0.449.

A further assay has as its target SCAPER. Described as above. Particulars: shRNA.
For TTCATCTGGAACATAAACCGTC, the sensor-assay potency score (higher = more potent) was 0.155.

As for TTGAGCATCTGTCTTCTCTAGC, the sensor-assay potency score (higher = more potent) is -0.0428.

Regarding TTGAGTGTAATTCTCCTTGGGA, the sensor-assay potency score (higher = more potent) came out at 0.0508.

ATAATCTGCAAGGACATCGTTC: the sensor-assay potency score (higher = more potent) was -0.342.

Sequence TTACATTCGACCACACTCTGAT came in with a sensor-assay potency score (higher = more potent) of 0.939.

As to TTAACAATTCTTCTACACGGGC, the sensor-assay potency score (higher = more potent) was -0.521.

For TTTTCTTCCATCATCCTGCGTC, the sensor-assay potency score (higher = more potent) turned out to be 0.186.

For the sequence TTCTTTATCACTGTCATCCTTT, the sensor-assay potency score (higher = more potent) stood at 0.0905.

On to TTATTTTACAGTCCACTGCAGT, for which the sensor-assay potency score (higher = more potent) was -0.733.

Take TAAACATTGATTGCATTGCAGA: the sensor-assay potency score (higher = more potent) is -1.19.

Take TTGATCTAGCAATTCTTCCTTC: the sensor-assay potency score (higher = more potent) came out at 0.245.

A further assay has as its target SCG3. Described as above. Particulars: shRNA.
The sequence TAGTAGAGTCATAATCATCGAT gave a sensor-assay potency score (higher = more potent) of 0.0703.

Regarding TTGTCATGTTTCTTCAACCATT, the sensor-assay potency score (higher = more potent) is -1.02.

Take TATTGTTCCATATTTCACCATC: the sensor-assay potency score (higher = more potent) was -0.949.

Regarding TTCTTATAGATTGTCTTTCTTT, the sensor-assay potency score (higher = more potent) is -0.774.

Sequence TAGTTTAGAAACAATCTTGTCA yielded a sensor-assay potency score (higher = more potent) of 0.211.

As to TAATCTTGTCTTCTTCTGCTTC, the sensor-assay potency score (higher = more potent) is -0.063.

On to TTAATTTTTGTAAAACCTCTGC, for which the sensor-assay potency score (higher = more potent) is -0.0676.

As to TTTCAAGGTAGGAAACACCTTC, the sensor-assay potency score (higher = more potent) was 0.087.

Consider TTTATGATCCAATCCACTCTTA, for which the sensor-assay potency score (higher = more potent) is -0.0664.

For the sequence TAGTTGATGAAGACCATCTGGA, the sensor-assay potency score (higher = more potent) worked out at 0.192.

For TTCTTCATGACTCTTCTCTGAT, the sensor-assay potency score (higher = more potent) worked out at 0.0122.

For the next assay, the target named is SCGB1D4. The description is as above. Conditions: shRNA.
Take TTCAATGAGAGTCGTTTCTTAA: the sensor-assay potency score (higher = more potent) was -0.987.

AAAGATATCTGATCGGTGCAGT: the sensor-assay potency score (higher = more potent) came out at 0.161.

In the case of TCTTAAAAGATATCTGATCGGT, the sensor-assay potency score (higher = more potent) was -0.48.

In the case of TTTTTAGTGAAGATCAGGGTGT, the sensor-assay potency score (higher = more potent) was found to be 0.0112.

In the case of AAGTTTGGCAACTTGGAGGTTT, the sensor-assay potency score (higher = more potent) is -0.0937.

As to AATAAGAAGACTGTGATCTCAG, the sensor-assay potency score (higher = more potent) worked out at 0.355.

In the case of TTAAAAGATATCTGATCGGTGC, the sensor-assay potency score (higher = more potent) was 0.0419.

In the case of TTCACTTCCAACTTGGCTGCAA, the sensor-assay potency score (higher = more potent) came to 1.11.

Regarding TTTCAATGAGAGTCGTTTCTTA, the sensor-assay potency score (higher = more potent) worked out at 0.178.

On to TGATCTCAGAAGCAACAGCTGG, for which the sensor-assay potency score (higher = more potent) was -1.12.

Consider ATTAAGTTTGGCAACTTGGAGG, for which the sensor-assay potency score (higher = more potent) was -1.05.
